The whole screen tested about 400,000 compounds, of which about 2,200 (0.55%) were called active. Where a call stands in place of a potency, no number is given. Not shown: some 1% with an inconclusive outcome. The call rests on the fitted dose curve; in most records, active means well fitted inhibition curve with a large enough effect; inconclusive means small, poorly fitted or top-dose-only effect, or another doubt; inactive means no such curve, though single readings can be large or run the other way. Only a selection was taken, and actives are over-represented in it overall.
Potency means the concentration at half of the fitted maximal effect.

Chain of DNA polymerase kappa (Homo sapiens) (Q9UBT6 whole entry, looked up): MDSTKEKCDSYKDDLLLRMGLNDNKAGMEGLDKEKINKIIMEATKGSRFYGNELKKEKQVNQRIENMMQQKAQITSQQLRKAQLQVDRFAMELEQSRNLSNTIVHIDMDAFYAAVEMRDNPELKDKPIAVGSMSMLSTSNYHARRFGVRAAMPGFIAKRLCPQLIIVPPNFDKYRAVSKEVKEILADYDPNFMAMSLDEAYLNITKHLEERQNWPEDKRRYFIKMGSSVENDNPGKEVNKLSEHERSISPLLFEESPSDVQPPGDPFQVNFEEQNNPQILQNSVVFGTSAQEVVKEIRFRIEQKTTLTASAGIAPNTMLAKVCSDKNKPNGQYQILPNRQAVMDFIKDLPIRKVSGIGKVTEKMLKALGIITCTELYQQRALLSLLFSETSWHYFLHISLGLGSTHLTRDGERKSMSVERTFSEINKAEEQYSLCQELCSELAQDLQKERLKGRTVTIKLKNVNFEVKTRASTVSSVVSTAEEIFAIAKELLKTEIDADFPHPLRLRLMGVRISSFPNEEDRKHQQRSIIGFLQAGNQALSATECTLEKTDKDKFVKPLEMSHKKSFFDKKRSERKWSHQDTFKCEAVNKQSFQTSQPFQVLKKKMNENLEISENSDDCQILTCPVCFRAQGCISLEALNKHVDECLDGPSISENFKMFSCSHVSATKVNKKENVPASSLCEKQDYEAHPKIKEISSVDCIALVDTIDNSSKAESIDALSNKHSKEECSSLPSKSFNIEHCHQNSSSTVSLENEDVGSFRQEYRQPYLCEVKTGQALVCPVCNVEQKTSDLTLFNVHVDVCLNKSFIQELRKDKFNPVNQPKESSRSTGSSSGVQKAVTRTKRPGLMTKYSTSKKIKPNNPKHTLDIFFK

In this assay the target is DNA polymerase kappa (Homo sapiens) (UniProt Q9UBT6). Nature of the assay: qHTS for Inhibitors of Polymerase Kappa. The conditions noted are these: purified Pol kappa, fluorescent DNA synthesis assay, 10 min; series mostly up to 107 µM. Summed up:
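10 nM Pol kappa preincubated 15 min at room temperature with compounds, then reaction started with substrate at 50 nM final. Fluorescence read kinetically at 0 and 10 min; buffer-only wells served as negative control.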
With `Cc1noc(C)c1-c1nc(Nc2ccccc2)c2ccccc2n1`, the Potency result was “inactive”.
Same read-out and setting: the same measure for `O=C(c1ccco1)N1CCC2(CC1)CCN(c1ncccn1)CC2`: “inactive”; for `N#Cc1c(N2CCCCC2)nc(N)c2c(N)nc(SCC(=O)O)cc12`: 39.8 µM (active); for `O=C(O)C1=C/C(=C/C=[N+]2c3cc(O)c(O[C@H]4OC(CO)[C@@H](O)[C@@H](O)[C@@H]4O)cc3C[C@@H]2C(=O)[O-])C[C@H](C(=O)O)N1` (some centres undefined): “inactive”.
Still for that read-out and setting: next, `Cc1ccccc1NC(=O)CN1C(=O)N/C(=C\c2cccn2-c2cccc(C(=O)O)c2)C1=O`: 14.1 µM (active).
On the same count and under the same terms, next, `CC(C)NC(=O)/C(C#N)=C\c1ccc(N(C)C)c(Br)c1`: “inactive”.
In the case of `OCC(O)C(O)C(O)C(O)C=Nc1ccc(/C=C/c2ccnc3ccccc23)cc1` (centres undefined), the Potency entry was “inactive”.
On the same count and under the same terms, the same measure for `COc1ccccc1CNc1ncnc2ccc(-c3ccc4c(c3)OCO4)cc12`: “inactive”; for `COc1cccc(NC(=O)COC(=O)c2ccc3ccccc3n2)c1`: “inactive”.
Same read-out and setting: next, `Nc1ncnc2c1c(I)cn2[C@@H]1C[C@H](N)[C@@H](O)[C@H]1O`: “inactive”; `C=C(C)C(=O)Nc1cccc(C2=NOC3(C2)C[C@H](C(N)=O)N(C(=O)C(c2ccccc2)c2ccccc2)C3)c1` (some centres undefined): 25.1 µM (active).
In the case of `Cc1csc(NCC(=O)c2c[nH]c3ccccc23)n1`, the Potency entry is “inactive”.
In the case of `O=C(Nc1ccccc1C(F)(F)F)c1nc(S(=O)(=O)Cc2ccccc2F)ncc1Cl`, the Potency result is “inactive”.
The same measure, in the same setting: next, `CCOc1ccc(NC(=O)c2ccc(NC(=O)COC(=O)c3ccc(NC(=O)CC#N)cc3)cc2)cc1`: 22.4 µM (active).
The same measure, in the same setting: next, `COc1ccc(Nc2cc(C(=O)NCCCN(C)c3ccccc3)c3ccccc3n2)c(OC)c1`: “inactive”.
The same measure, in the same setting: next, `CC(=O)Nc1ccc(S(=O)(=O)NC2(C(F)(F)F)C(=O)Nc3c2c(=O)[nH]c(=O)n3Cc2ccccc2)cc1` (centres undefined): “inactive”; `CC(=O)OC1CCC2(O)CC1(C)CCC1C2CC1(C)C` (centres undefined): “inactive”.
Regarding `O=C(NC(=S)Nc1ncccn1)c1ccccc1Br`, the Potency result was “inactive”.
Take `C=C1C=C(C(F)F)n2ncc(C(=O)NCCc3ccccc3OC)c2N1`: the Potency entry was “inactive”.
As to `C=CC1=C(C(=O)O)N2C(=O)[C@@H](NC(=O)/C(=N\OCC(=O)O)c3csc(N)n3)[C@H]2SC1`, the Potency was 50.1 µM (active).
For the molecule `C=C1C([C@@]2(C)C(OC(C)=O)CC(=O)O[C@@](C)(COC(C)=O)C2CC(=O)OC)C(OC=O)C(OC(=O)C(O)C(C)CC)[C@]2(C)C(c3ccoc3)CC(=O)C12O` (some centres undefined), the Potency result is “inactive”.
The same measure, in the same setting: next, `Oc1ccc2c(c1)OCC1c3cc4c(cc3OC21)OCO4` (centres undefined): “inactive”; `CCN1CCN(c2ccc(/C=C/c3ccnc4ccccc34)cc2)CC1`: “inactive”; `CN1C(=O)/C(=C/c2ccco2)SC1=Nc1cccc(C(=O)O)c1`: 20 µM (active).
Same read-out and setting: the same measure for `O=C(C[n+]1ccncc1)c1ccc2c(c1)CCCC2`: “inactive”; for `Clc1ccccc1CSc1nncn2c1cc1occc12`: “inactive”.
Still for that read-out and setting: next, `O=c1c(-c2ccc(F)cc2)nc2cnc(N3CCOCC3)nc2n1-c1ccccc1`: “inactive”; `CC(C)(C)C1CCC(NC(=O)c2cnn3c2NC(=C2CC2)C=C3C(F)F)CC1` (centres undefined): “inactive”.
For the molecule `COc1cc(OC)c(OC)cc1/C=C1\C=Cc2ccccc21`, the Potency result is “inactive”.
Same read-out and setting: next, `COc1ccccc1CNc1nc(-c2c(C)noc2C)nc2ccccc12`: “inactive”.
`Cc1cccc(-c2cc(=O)c3cc(C)ccc3o2)c1`: the activity, negative = inhibition is -11.6% [at 19.4 µM] (inactive).
For the molecule `CS(=O)(=O)N1CCC2(CCN(c3ccncc3)CC2)CC1`, the Potency entry is “inactive”.
As for `Oc1ccc(Cl)c2c1CCC2`, the activity, negative = inhibition was 2.83% [at 19.4 µM] (inactive).
On to `Cc1csc(-c2nc3ccccc3n2C)n1`, for which the activity, negative = inhibition is -4.55% [at 19.4 µM] (inactive).
For `O=C(c1ccc(NS(=O)(=O)c2ccc3[nH]c(=O)[nH]c3c2)cc1)N1CCCCC1`, the Potency entry is “inactive”.
For `CCC(CCC(C)C1CCC2C3CC=C4CC(O)CC[C@@]4(C)C3CC[C@@]12C)C(C)C` (some centres undefined), the activity, negative = inhibition is 8.1% [at 19.4 µM] (inactive).
As to `Cc1cc2oc(=O)cc(-c3ccccc3)c2c(C)c1/C=C/c1ccc(F)cc1`, the Potency entry is “inactive”.
On the same count and under the same terms, the same measure for `CCN(c1ccc(Cl)cc1)S(=O)(=O)c1nnc(NC(=O)c2ccco2)s1`: “inactive”.
Same read-out and setting: the same measure for `O=C(CSc1nc(O)c(Cc2ccccc2)c(=O)[nH]1)Nc1nc2c(s1)CCCC2`: “inactive”.

Source of the values: PubChem BioAssay AID588579 (National Center for Advancing Translational Sciences (NCATS), 2011).
